In PubChem BioAssay (NCI):
About 79,000 compounds went through this panel and 15% of them were active in at least one assay; those are over-represented in the sample as a whole. The source made the active and inactive calls. Cut-off read from the data, not from the text of the source: active = growth inhibition above about 70%; inactive = the rest.

How the values were obtained:
[1] = NCI Yeast Anticancer Drug Screen. Data for the rad52 strain (AID 147);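 note: 0% = growth of vehicle-treated control cultures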; conditions: S. cerevisiae rad52 mutant growth inhibition, hits give high values
Summary of the method: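 Growth of repair-deficient yeast cells was compared between compound-treated and vehicle-treated cultures to give percent inhibition.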

[2] = NCI Yeast Anticancer Drug Screen. Data for the wt1 strain (AID 149);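 note: 0% = growth of vehicle-treated wt1 cultures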; conditions: S. cerevisiae wt1 strain (SPY 50644) growth inhibition, hits give high values
Summary of the method: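 The wt1 strain was treated with compounds, and growth was compared with vehicle-treated cultures to give inhibition.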

[3] = NCI Yeast Anticancer Drug Screen. Data for the mgt1 strain (AID 153); conditions: S. cerevisiae mgt1 mutant growth inhibition, hits give high values
Summary of the method: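 Compounds were applied to mgt1 mutant yeast, and growth was then compared against vehicle-treated control cultures to give percent inhibition.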

[4] = NCI Yeast Anticancer Drug Screen. Data for the rad50 strain (AID 155);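 note: 0% = growth of vehicle-only cultures of the same strain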; conditions: S. cerevisiae rad50 strain growth inhibition, hits give high values
Summary of the method: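 Cells are treated with compound, grown, and their growth is then scored against vehicle-only cultures of the same repair-deficient yeast strain.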

[5] = NCI Yeast Anticancer Drug Screen. Data for the mec2-1 strain (AID 157); conditions: S. cerevisiae mec2-1 strain, hits give high values
Summary of the method: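 Compounds were applied to mec2-1 yeast cells. Their growth was then compared with that of vehicle-treated cultures to give growth inhibition.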

[6] = NCI Yeast Anticancer Drug Screen. Data for the rad14 strain (AID 159);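 note: 0% = growth of vehicle-treated control cultures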; conditions: S. cerevisiae rad14 strain growth inhibition, hits give high values
Summary of the method: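 Readout: yeast growth inhibition, referenced to vehicle-only cultures. Strain bears a defined alteration in DNA damage repair.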

[7] = NCI Yeast Anticancer Drug Screen. Data for the sgs1 mgt1 strain (AID 161);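 note: 0% = growth of cultures given vehicle only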; conditions: S. cerevisiae sgs1 mgt1 strain, hits give high values
Summary of the method: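 Yeast cells carrying a defined DNA-repair defect were exposed to test compounds. Growth inhibition was measured relative to vehicle-treated controls.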

[8] = NCI Yeast Anticancer Drug Screen. Data for the CLN2oe strain (AID 163);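 note: 0% = growth of vehicle-only control cultures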; conditions: S. cerevisiae CLN2oe strain, hits give high values
Summary of the method: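 Cells of an engineered yeast line with disturbed cell-cycle regulation are treated with compound. Inhibition of growth is then calculated relative to the vehicle-treated reference.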

[9] = NCI Yeast Anticancer Drug Screen. Data for the cln2 rad14 strain (AID 165);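 note: 0% = growth equal to vehicle treated cultures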; conditions: S. cerevisiae cln2 rad14 strain, hits give high values
Summary of the method: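 Strain: cln2 rad14 yeast, altered in cell cycle control and DNA damage repair. Read-out: growth inhibition vs vehicle.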

[10] = NCI Yeast Anticancer Drug Screen. Data for the bub3 strain (AID 167); conditions: S. cerevisiae bub3 mutant strain, hits give high values
Summary of the method: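 Part of a panel of yeast mutants defective in DNA damage repair or cell cycle regulation. Each strain is grown with compound, and inhibition is calculated relative to solvent-treated cultures.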

[11] = NCI Yeast Anticancer Drug Screen. Data for the wt2 strain (AID 169);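 note: 0% = growth of vehicle-treated yeast cultures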; conditions: S. cerevisiae wt2 strain growth inhibition, hits give high values
Summary of the method: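 Growth of compound-treated yeast is measured and expressed as inhibition relative to vehicle-only controls.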

[12] = NCI Yeast Anticancer Drug Screen. Data for the mlh1 strain (AID 171);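 note: 0% = growth of vehicle-treated control cultures of the same strain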; conditions: S. cerevisiae mlh1 strain growth inhibition, hits give high values
Summary of the method: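 Test agents were incubated with yeast bearing a defined DNA damage repair or cell cycle control alteration; values are growth inhibition normalised to vehicle-treated cultures.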

[13] = NCI Yeast Anticancer Drug Screen. Data for the sgs1 strain (AID 173);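 note: 0% = growth of vehicle-only control cultures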; conditions: S. cerevisiae sgs1 mutant, hits give high values
Summary of the method: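 Strain with an altered DNA repair or cell cycle pathway exposed to compound. Growth then measured. Value = inhibition versus vehicle control.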

[14] = NCI Yeast Anticancer Drug Screen. Data for the mlh1 rad18 strain (AID 175); conditions: S. cerevisiae mlh1 rad18 strain growth inhibition, hits give high values
Summary of the method: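 A repair-deficient yeast strain is exposed to test compound, and growth is scored relative to vehicle-treated controls.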

[15] = NCI Yeast Anticancer Drug Screen. Data for the rad18 strain (AID 177); conditions: S. cerevisiae rad18 mutant growth inhibition, hits give high values
Summary of the method: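 DNA-repair-defective yeast; compound treatment; growth inhibition scored against vehicle.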

[16] = NCI Yeast Anticancer Drug Screen. Data for the rad50EPP+ strain (AID 151);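 note: 0% = growth of vehicle-treated control cultures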; conditions: S. cerevisiae rad50 mutant strain, hits give high values
Summary of the method: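 Measured: growth inhibition of rad50EPP+ yeast. Reference: vehicle-treated controls. Screen uses strains with defined genetic alterations in DNA damage repair or cell cycle control.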

[17] = at 5.0 µM (retest, dose inferred, filed as 0.5)
[18] = at 50.0 µM (retest, dose inferred, filed as 5.0)

Measured: growth inhibition

CCCCCCCCN1COCC(COc2ccccc2C)OC1 (stereo unspecified)
inactive: [1]; at 1.2 µM -3% | [1]; at 3.7 µM 0% | [1]; at 11.0 µM 1% | [1]; at 33.0 µM 13% | [2]; at 1.2 µM -1% | [2]; at 3.7 µM -1% | [2]; at 11.0 µM 2% | [2]; at 33.0 µM 8% | [3]; at 1.2 µM -1% | [3]; at 3.7 µM -2% | [3]; at 11.0 µM 0% | [3]; at 33.0 µM 5% | [4]; at 1.2 µM -2% | [4]; at 3.7 µM -4% | [4]; [17] 0% | [4]; at 11.0 µM 3% | [4]; at 33.0 µM 5% | [4]; [18] 5% | [5]; at 1.2 µM -4% | [5]; at 3.7 µM -4% | [5]; [17] 3% | [5]; at 11.0 µM -6% | [5]; at 33.0 µM 2% | [5]; [18] -7% | [6]; at 1.2 µM 0% | [6]; at 3.7 µM 1% | [6]; at 11.0 µM 1% | [6]; at 33.0 µM 22% | [7]; [17] -1% | [7]; [18] 1% | [8]; at 1.2 µM -4% | [8]; at 3.7 µM 0% | [8]; at 11.0 µM -58% | [8]; at 33.0 µM 9% | [9]; [17] 20% | [9]; [18] 44% | [9]; at 50.0 µM 55.2% | [10]; at 1.2 µM -9% | [10]; at 3.7 µM -7% | [10]; [17] -25% | [10]; at 11.0 µM 5% | [10]; at 33.0 µM 15% | [10]; [18] 1% | [11]; at 1.2 µM -1% | [11]; at 3.7 µM 0% | [11]; at 11.0 µM 0% | [11]; at 33.0 µM 13% | [12]; at 1.2 µM -1% | [12]; at 3.7 µM 0% | [12]; at 11.0 µM 0% | [12]; at 33.0 µM -17% | [13]; at 1.2 µM -3% | [13]; at 3.7 µM -2% | [13]; at 11.0 µM 0% | [13]; at 33.0 µM 22% | [14]; [17] -8% | [14]; [18] -2% | [15]; at 1.2 µM -15% | [15]; at 3.7 µM -4% | [15]; at 11.0 µM 4% | [15]; at 33.0 µM 11%
active: [1]; at 100.0 µM 99% | [2]; at 100.0 µM 96% | [3]; at 100.0 µM 99% | [4]; at 50.0 µM 97.3% | [4]; at 100.0 µM 99% | [5]; at 50.0 µM 85.3% | [5]; at 100.0 µM 99% | [6]; at 100.0 µM 99% | [7]; at 50.0 µM 93.3% | [8]; at 100.0 µM 99% | [10]; at 50.0 µM 76.5% | [10]; at 100.0 µM 98% | [11]; at 100.0 µM 99% | [12]; at 100.0 µM 99% | [13]; at 100.0 µM 99% | [14]; at 50.0 µM 95% | [15]; at 100.0 µM 99%

O=C1C[C@H]2[C@H](c3ccc(Br)cc3)[C@H]3C(=O)c4ccccc4NC(=O)[C@@H]3[C@@]2(O)c2ccccc2N1
active: [4]; at 50.0 µM 96.8% | [5]; at 50.0 µM 97.8% | [7]; at 50.0 µM 96.4% | [9]; at 50.0 µM 97% | [10]; at 50.0 µM 72% | [14]; at 50.0 µM 97.8%
inactive: [1]; at 1.2 µM 5% | [1]; at 3.7 µM 7% | [1]; at 11.0 µM 8% | [1]; at 33.0 µM 38% | [1]; at 100.0 µM 33% | [16]; at 1.2 µM 0% | [16]; at 3.7 µM 2% | [16]; at 11.0 µM 3% | [16]; at 33.0 µM 3% | [16]; at 100.0 µM 3% | [3]; at 1.2 µM 5% | [3]; at 3.7 µM 11% | [3]; at 11.0 µM 12% | [3]; at 33.0 µM 45% | [3]; at 100.0 µM 36% | [4]; at 1.2 µM 3% | [4]; at 3.7 µM 6% | [4]; [17] -12% | [4]; at 11.0 µM 9% | [4]; at 33.0 µM 35% | [4]; [18] 14% | [4]; at 100.0 µM 35% | [5]; at 1.2 µM 9% | [5]; at 3.7 µM 11% | [5]; [17] 14% | [5]; at 11.0 µM 15% | [5]; at 33.0 µM 33% | [5]; [18] 19% | [5]; at 100.0 µM 33% | [6]; at 1.2 µM 6% | [6]; at 3.7 µM 9% | [6]; at 11.0 µM 16% | [6]; at 33.0 µM 32% | [6]; at 100.0 µM 27% | [7]; [17] -3% | [7]; [18] 2% | [8]; at 1.2 µM 9% | [8]; at 3.7 µM 16% | [8]; at 11.0 µM 16% | [8]; at 33.0 µM 38% | [8]; at 100.0 µM 38% | [9]; [17] -7% | [9]; [18] 27% | [10]; at 1.2 µM 3% | [10]; at 3.7 µM 7% | [10]; [17] 7% | [10]; at 11.0 µM 9% | [10]; at 33.0 µM 19% | [10]; [18] 56% | [10]; at 100.0 µM 23% | [12]; at 1.2 µM 6% | [12]; at 3.7 µM 12% | [12]; at 11.0 µM 14% | [12]; at 33.0 µM 32% | [12]; at 100.0 µM 29% | [13]; at 1.2 µM 8% | [13]; at 3.7 µM 17% | [13]; at 11.0 µM 26% | [13]; at 33.0 µM 44% | [13]; at 100.0 µM 39% | [14]; [17] 36% | [14]; [18] 54% | [15]; at 1.2 µM 6% | [15]; at 3.7 µM 16% | [15]; at 11.0 µM 29% | [15]; at 33.0 µM 52% | [15]; at 100.0 µM 46%
